S1P4 agonist – activates the human S1P4 receptor. O95977. S1P4-expressing cell line, agonist reporter assay. activation, % at 4.98 µM. 220,000 tested, 0.35% active; in the data active = activation above about 11%;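 note: 0% = DMSO vehicle and 100% = reference agonist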
S1P4 antag – antagonists of human S1P4 receptor; inhibition, % at 4.98 µM; O95977; 220,000 tested, 0.26% active; S1P4-expressing cells, antagonist mode, reporter read-out; in the data active = inhibition above about 29%;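 note: 0% = wells stimulated with agonist and 100% = vehicle wells without agonist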
PGE2 EP2 inh – blocks the human prostaglandin E2 receptor EP2; C6 glioma cells expressing human EP2, cAMP TR-FRET; cells stimulated with saturating PGE2; inhibition, % at 25 µM; 260,000 tested, 0.52% active; AID 1422;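 active = percent inhibition above 40 after rounding to a whole number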;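 note: rat C6 glioma host cells with rolipram phosphodiesterase inhibitor present; the protocol text gives 20 µM as final concentration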
EP2 modulator – modulates human prostaglandin E2 receptor EP2 signaling | P43116 | EP2-expressing cells, cAMP HTRF FRET, PGE2 co-stimulation | induction, % at 25 µM | 260,000 tested, 0.83% active | AID 940;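 active = compounds whose cAMP rise, as percent of the full-agonist control response, exceeds 60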;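 note: rat C6 glioma line stably carrying human EP2 under a CMV promoter; the protocol text gives 20 µM as final concentration; 100% = response of wells given 1 µM PGE2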
S1P3 antag – antagonists of human S1P3 receptor; inhibition, % at 4.98 µM; CHO S1P3 NFAT-BLA reporter, FRET fluorescence, antagonist mode; Q99500; 170,000 tested, 0.27% active; AID 485;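 active = inhibition above the plate cutoff, the mean inhibition of test wells on that plate plus 3 SD, cut at about 28% in these data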;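 note: cells challenged with S1P at its EC80 of 0.8 µM; blue over green emission ratio from cleaved BLA substrate after 4 h stimulation; 0% = S1P-stimulated wells and 100% = unstimulated DMSO-only wells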
S1P4 ag conf – human S1P4 agonism, confirmation. AID 1523. 740 tested, 7% active. shares compounds with S1P4 agonist. activation, % at 4.98 µM. S1P4 agonist cell-based reporter assay; in the data active = activation above about 12%;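 note: 0% = vehicle and 100% = full reference agonist response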
S1P1 ag – activates human S1P1, counter-screen for S1P4 agonists. AID 1563. 740 tested, 4% active. activation, % at 4.98 µM. S1P1 agonist cell-based assay, activation. shares compounds with S1P4 agonist; in the data active = activation above about 21%;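 note: 0% = vehicle wells and 100% = reference agonist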
Target sequence (P21453 whole entry, looked up): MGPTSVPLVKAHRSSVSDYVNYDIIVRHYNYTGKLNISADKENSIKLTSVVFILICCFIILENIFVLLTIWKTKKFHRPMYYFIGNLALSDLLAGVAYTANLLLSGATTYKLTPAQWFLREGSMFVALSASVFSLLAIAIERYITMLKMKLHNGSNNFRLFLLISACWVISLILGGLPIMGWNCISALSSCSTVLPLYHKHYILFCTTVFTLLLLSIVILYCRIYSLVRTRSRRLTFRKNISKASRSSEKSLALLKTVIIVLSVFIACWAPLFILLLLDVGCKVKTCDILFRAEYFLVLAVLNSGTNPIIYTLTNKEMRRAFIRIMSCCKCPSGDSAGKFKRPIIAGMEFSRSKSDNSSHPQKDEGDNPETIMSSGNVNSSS
Numbers without * were called inactive; ! = not active in a repeat. A selection: hits, their analogues and other compounds. The true share with any hit is near 2%.

O=c1c2[nH]c3ccccc3c2ncn1CCC1=CCCCC1 was read as S1P4 agonist 17*, S1P4 antag -9, PGE2 EP2 inh 9, EP2 modulator 16, S1P3 antag 12, S1P4 ag conf -2 and S1P1 ag -2.
COc1ccc(-c2c(C#N)c(N)nc3c2CCc2ccccc2-3)cc1OC was read as S1P4 agonist 14*, S1P4 antag -13, PGE2 EP2 inh 5, EP2 modulator 5, S1P4 ag conf 18* and S1P1 ag 10.
For CNC(=O)c1[nH]cnc1C(=O)N[C@@H](Cc1ccccc1)C(=O)OCc1ccccc1 the results were S1P4 agonist 23*, S1P4 antag -26, PGE2 EP2 inh 11, EP2 modulator 14, S1P3 antag -35, S1P4 ag conf 56* and S1P1 ag 38*.
Screening Cc1nnc(SCc2nnc(-c3cccs3)o2)n1C1CCCCC1 returned S1P4 agonist 2, S1P4 antag -13, PGE2 EP2 inh 5, EP2 modulator 18 and S1P3 antag -8.
Screening O=C(Cc1cccc(Cl)c1)NC1(c2ccc3c(c2)OCO3)CCCC1 returned PGE2 EP2 inh 5 and EP2 modulator -11.
O=C(CSCc1ccc(Cl)cc1)Nc1ccc(S(=O)(=O)N2CCCCCC2)cc1 was read as S1P4 agonist 15*, S1P4 antag -11, PGE2 EP2 inh 4, EP2 modulator 9, S1P3 antag -12, S1P4 ag conf -3 and S1P1 ag -5.
C=CCn1c(N2CCC(C(=O)NCCc3ccc(OC)cc3)CC2)nc2ccccc21 was read as PGE2 EP2 inh 10 and EP2 modulator -43.
For Cn1nnc(NC(=O)c2cc(Cl)ccc2Cl)n1 the results were PGE2 EP2 inh 10 and EP2 modulator -44.
Cc1ccc(NC(=O)C(OC(=O)c2ccc(NC(N)=O)cc2)c2ccccc2)cc1Cl (centres undefined) was read as S1P4 agonist 4, S1P4 antag -17, PGE2 EP2 inh 7, EP2 modulator -7 and S1P3 antag -5.
For Cc1cccc(NC(=O)c2cc(NC(=O)C3CCCCC3C(=O)O)ccc2N2CCCCC2)c1 (centres undefined) the results were S1P4 agonist -1, S1P4 antag 15, PGE2 EP2 inh 9, EP2 modulator 37 and S1P3 antag 17.
For COCCSc1ccccc1C(=O)N1CCN(Cc2ccccc2)CC1 the results were S1P4 agonist 13*, S1P4 antag -10, PGE2 EP2 inh 2, EP2 modulator -37, S1P3 antag -9, S1P4 ag conf -2 and S1P1 ag -7.
For Cn1c(NC(=O)CC(C)(C)C)cc(=O)n(C)c1=O the results were S1P4 agonist 46*, S1P4 antag -1, PGE2 EP2 inh 6, EP2 modulator 0, S1P3 antag 17, S1P4 ag conf -2 and S1P1 ag -3.
For Cc1cc(C)c2c(n1)nn1c(Nc3ccc4c(c3)OCO4)cc(C)nc21 the results were EP2 modulator -12.
For Cc1onc(-c2ccccc2)c1C(=O)NCCN1CCOCC1 the results were S1P4 agonist 17*, S1P4 antag 6, EP2 modulator 4, S1P3 antag 8, S1P4 ag conf -1 and S1P1 ag -4.
For CCOCCCn1c(=NC(C)=O)c(C#N)cc2c(=O)n3cccc(C)c3nc21 the results were S1P4 agonist 12*, S1P4 antag -9, PGE2 EP2 inh 14, EP2 modulator -10, S1P3 antag -14, S1P4 ag conf 2 and S1P1 ag 28*.
Screening COc1cccc(C2C3=C(CCCC3=O)NC3=C2C(=O)c2ccccc23)c1 (centres undefined) returned S1P4 agonist 13*, S1P4 antag -12, PGE2 EP2 inh 7, EP2 modulator -4, S1P3 antag -1, S1P4 ag conf -2 and S1P1 ag -5.
Screening CCOc1ccccc1N=c1oc2cc(O)ccc2cc1C(=O)NCC1CCCO1 (centres undefined) returned S1P4 agonist 61*, S1P4 antag -52, PGE2 EP2 inh 6, EP2 modulator 26, S1P4 ag conf 5 and S1P1 ag -1.
For Cc1cc(C)c2c(=O)n(CC(=O)NCCCN3CCN(c4ccccc4F)CC3)sc2n1 the results were S1P4 agonist 6, S1P4 antag 12, EP2 modulator -63 and S1P3 antag -32.
Cc1ccc2nc3c(c(N)c2c1)CCCC3 (tested in a mixture with another compound) was read as PGE2 EP2 inh 8 and EP2 modulator 10.
`COc1ccc(N=c2oc3cc(O)ccc3cc2C(=O)NCC2CCCO2)cc1` (centres undefined) gave S1P4 agonist 12*, S1P4 antag -20, PGE2 EP2 inh 2, EP2 modulator 7, S1P3 antag 24, S1P4 ag conf 2 and S1P1 ag -3.
`O=C(/C=C/c1cccnc1)c1cc(F)ccc1O` gave S1P4 agonist 0, S1P4 antag 11, PGE2 EP2 inh 14, EP2 modulator -38 and S1P3 antag -7.
For CC(=O)NN1C(=O)c2ccc(Oc3ccc4c(c3)C(=O)N(NC(C)=O)C4=O)cc2C1=O the results were S1P4 agonist 23*, S1P4 antag -11, PGE2 EP2 inh 6, EP2 modulator 22, S1P3 antag -10, S1P4 ag conf -2 and S1P1 ag 0.
`COc1cc(NC2=CC(=O)CC(C)(C)C2)cc(OC)c1` gave S1P4 agonist 28*, S1P4 antag -2, PGE2 EP2 inh 8, EP2 modulator 11, S1P3 antag -12, S1P4 ag conf -1 and S1P1 ag 3.
For CCNC(=S)N(CCc1cccc(C)c1)Cc1cc2cc(OC)c(OC)cc2[nH]c1=O the results were S1P4 agonist 51*, S1P4 antag -2, PGE2 EP2 inh 14, EP2 modulator 4, S1P3 antag -2, S1P4 ag conf -1 and S1P1 ag -4.
C=CCNC(=S)N/N=C/c1ccc(C)cc1C was read as S1P4 agonist 48*, S1P4 antag 8, PGE2 EP2 inh 9, EP2 modulator 28, S1P3 antag 12, S1P4 ag conf -3 and S1P1 ag -3.
Screening CCOc1cc(N2CCOCC2)c(OCC)cc1NC(=O)c1ccc(C)cc1 returned S1P4 agonist 155*, S1P4 antag -6, PGE2 EP2 inh 5, EP2 modulator 1, S1P3 antag -3, S1P4 ag conf -2 and S1P1 ag 0.
Screening CSc1ccccc1NC(=O)CN(C1CCCCC1)S(C)(=O)=O returned S1P4 agonist 2, S1P4 antag -6, PGE2 EP2 inh 5 and EP2 modulator 9.
For CN1CCN(CCCNC(=O)c2ccc(/C=C3\Sc4ccccc4N(Cc4ccc(F)cc4)C3=O)cc2)CC1 the results were S1P4 agonist 23*, S1P4 antag -7, PGE2 EP2 inh 32, EP2 modulator 23, S1P3 antag -8, S1P4 ag conf -1 and S1P1 ag -3.
For CCOC1CCc2c(C)nc(N)nc2S1 (centres undefined) the results were S1P4 agonist 24*, S1P4 antag 2, PGE2 EP2 inh -1, EP2 modulator 7, S1P3 antag -2, S1P4 ag conf -2 and S1P1 ag 0.

Source: PubChem (several laboratories)
